Results published in PubChem BioAssay (NCATS).
Inconclusive results are not listed. Active and inactive are the calls of the source. Calls follow the shape of the dose curve; as a rule, active = well fitted cell-killing curve with a large enough effect; inconclusive = small, poorly fitted or top-dose-only effect, or effect the other way; inactive = flat fitted curve, though single readings scatter. Where a SMILES comes first, the peptide text is derived from it. [ ]: non-standard residue; d: D form.

Legend:
Assay in all cases: Primary qHTS to identify gynecologic anti-cancer compounds using libraries of approved drugs and bioactive compounds (AID 1345084); also: nearly all actives have a fitted effect of over 55% in size
[1] = test system: Es-2; conditions: Gynecologic cancer cell panel viability, ATPlite luminescence, 48 h; series mostly up to 57.5 µM
Procedure, shortened: (§1)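 Cells, 1,000 per well, were allowed to settle for 16 h at 37 C before compound addition. Five concentrations were tested for 48 h, and viability was read by ATPlite luminescence after 15 min at room temperature.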

[2] = test system: HeLa; conditions: Gynecologic cancer cell panel viability, ATPlite luminescence, 48 h; series mostly up to 57.5 µM
Procedure, shortened: as §1

[3] = test system: Hek293T; conditions: Gynecologic cancer cell panel viability, ATPlite luminescence, 48 h, control line for the selectivity index; series mostly up to 57.5 µM
Procedure, shortened: as §1

[4] = test system: JEG-3; conditions: Gynecologic cancer cell panel viability, ATPlite luminescence, 48 h; series mostly up to 57.5 µM
Procedure, shortened: as §1

[5] = test system: OV90; conditions: Gynecologic cancer cell panel viability, ATPlite luminescence, 48 h; series mostly up to 57.5 µM
Procedure, shortened: as §1

[6] = test system: PA-1; conditions: Gynecologic cancer cell panel viability, ATPlite luminescence, 48 h; series mostly up to 57.5 µM
Procedure, shortened: as §1

[7] = test system: SKOV3; conditions: Gynecologic cancer cell panel viability, ATPlite luminescence, 48 h; series mostly up to 57.5 µM
Procedure, shortened: as §1

[8] = test system: Tov-21-G; conditions: Gynecologic cancer cell panel viability, ATPlite luminescence, 48 h; series mostly up to 57.5 µM
Procedure, shortened: as §1

[9] = test system: Tov112D; conditions: Gynecologic cancer cell panel viability, ATPlite luminescence, 48 h; series mostly up to 57.5 µM
Procedure, shortened: as §1
% is scaled to controls: 0 for no effect and ±100 for the full control effect.

CC[C@H](/C=C/[C@@H](C)[C@H]1CC[C@H]2[C@@H]3CC=C4C[C@@H](O)CC[C@]4(C)[C@H]3CC[C@]12C)C(C)C
inactive: activity change, negative = cytotoxicity [1] 0.911% [at 6.55 µM] | activity change, negative = cytotoxicity [2] -1.7% [at 6.55 µM] | activity change, negative = cytotoxicity [3] 4.66% [at 6.55 µM] | activity change, negative = cytotoxicity [4] 3.22% [at 6.55 µM] | activity change, negative = cytotoxicity [5] 2.68% [at 6.55 µM] | activity change, negative = cytotoxicity [6] 2.16% [at 6.55 µM] | activity change, negative = cytotoxicity [7] 8.88% [at 6.55 µM] | activity change, negative = cytotoxicity [8] 16.8% [at 6.55 µM] | activity change, negative = cytotoxicity [9] -1.77% [at 6.55 µM]

CCC(C)/C=C(C)/C=C/C1=CC2=C(Cl)C(=O)C(C)(OC(C)=O)C(=O)C2=CN1C1CCCCN(C(CCC(N)=O)C(=O)O)C1=O (centres undefined)
inactive: Potency [1] | Potency [2] | Potency [3] | Potency [4] | Potency [5] | Potency [6] | Potency [7] | Potency [8] | Potency [9]

CC(C)(O)c1ccc2c(c1)C(O)CC1C(C)(C(=O)O)CCCC21C (centres undefined)
inactive: Potency [1] | Potency [2] | Potency [3] | Potency [4] | Potency [5] | Potency [6] | Potency [7] | Potency [8] | Potency [9]

COc1cc(C(=O)OC[C@H]2O[C@H](O[C@@]3(CO)O[C@@H](CO)[C@H](O)[C@H]3O)[C@H](O)[C@@H](O)[C@@H]2O)ccc1O
inactive: Potency [1] | Potency [2] | Potency [3] | Potency [4] | Potency [5] | Potency [6] | Potency [7] | Potency [8] | Potency [9]

CC1[C@@H](O)[C@@H](O)C2[C@]3(C)C(C[C@H]4OC(=O)[C@H](O)[C@]1(O)[C@@]24C)C(C)(O)C[C@H](O)[C@H]3O (some centres undefined)
inactive: Potency [1] | Potency [2] | Potency [3] | Potency [4] | Potency [5] | Potency [6] | Potency [7] | Potency [8] | Potency [9]

CN1C(=O)c2ccccc2-n2c(nc3ccccc3c2=O)[C@@]12O[C@H]2c1ccccc1
inactive: Potency [1] | Potency [2] | Potency [3] | Potency [4] | Potency [5] | Potency [6] | Potency [7] | Potency [8] | Potency [9]

CCCn1cnc2c(NCc3ccccc3)nc(N[C@H](CC)CO)nc21
inactive: Potency [1] | Potency [2] | Potency [3] | Potency [4] | Potency [5] | Potency [6] | Potency [7] | Potency [8] | Potency [9]

COc1c(C)c(C(=O)c2ccc(N)c(C(=O)O)c2)n2ccccc12
inactive: Potency [1] | Potency [2] | Potency [3] | Potency [4] | Potency [5] | Potency [6] | Potency [7] | Potency [8] | Potency [9]

CC1(C(=O)O)CCCC2(C)C1CCC13CC(CCC21)C1(CO)OC31 (centres undefined)
inactive: Potency [1] | Potency [2] | Potency [3] | Potency [4] | Potency [5] | Potency [6] | Potency [7] | Potency [8] | Potency [9]

CC1CCC2C(C)(C)C(O)CCC2(C)C12Cc1c(O)cc3c(c1O2)CN(C(CCC(N)=O)C(=O)O)C3=O (centres undefined)
inactive: Potency [1] | Potency [2] | Potency [3] | Potency [4] | Potency [5] | Potency [6] | Potency [7] | Potency [8] | Potency [9]

CC(C)CNC(=O)/C=C/CCCCc1ccc2c(c1)OCO2
inactive: Potency [1] | Potency [2] | Potency [3] | Potency [4] | Potency [5] | Potency [6] | Potency [7] | Potency [8] | Potency [9]

O=C(c1ccccn1)c1cnn2c(-c3ccncc3)ccnc12
inactive: Potency [1] | Potency [2] | Potency [3] | Potency [4] | Potency [5] | Potency [6] | Potency [7] | Potency [8] | Potency [9]

C=C/C=C/[C@@H]1OC[C@H](/C=C/C=C/C)[C@H]1O
inactive: Potency [1] | Potency [2] | Potency [3] | Potency [4] | Potency [5] | Potency [6] | Potency [7] | Potency [8] | Potency [9]

C=C1CCC2C(OC(=O)C2(O)COC(C)=O)C2C(=C)C(O)CC12 (centres undefined)
inactive: Potency [1] | Potency [2] | Potency [3] | Potency [4] | Potency [5] | Potency [6] | Potency [7] | Potency [8] | Potency [9]

COC(=O)C12C(=O)C(C)=C(O)C1(C)C(C)=CC1C34CCC(OC3=O)C(C)(C)C4CCC12C (centres undefined)
inactive: Potency [1] | Potency [2] | Potency [3] | Potency [4] | Potency [5] | Potency [6] | Potency [7] | Potency [8] | Potency [9]

CC1(C)C(=O)C(C)(C)c2cc(C(=O)Nc3ccc(C(=O)O)cc3)ccc21
inactive: Potency [1] | Potency [2] | Potency [3] | Potency [4] | Potency [5] | Potency [6] | Potency [7] | Potency [8] | Potency [9]

CC(=O)NC(CCC(=O)O)C(=O)NCCc1ccc(O)cc1 (centres undefined)
inactive: Potency [1] | Potency [2] | Potency [3] | Potency [4] | Potency [5] | Potency [6] | Potency [7] | Potency [8] | Potency [9]

CC1(C)CC2C(O)C3=C(CC(C)(O)C2C1)C(=O)OC3O (centres undefined)
inactive: Potency [1] | Potency [2] | Potency [3] | Potency [4] | Potency [5] | Potency [6] | Potency [7] | Potency [8] | Potency [9]

CC(C)NC[C@H](O)COc1ccc(CCOCC2CC2)cc1
inactive: Potency [1] | Potency [2] | Potency [3] | Potency [4] | Potency [5] | Potency [6] | Potency [7] | Potency [8] | Potency [9]

COc1cc(-c2cccc(O)c2)cc2c1OCO2
inactive: Potency [1] | Potency [2] | Potency [3] | Potency [4] | Potency [5] | Potency [6] | Potency [7] | Potency [8] | Potency [9]

CC(=O)O[C@H]1[C@H](C)[C@@H](O)[C@H]2[C@@H]1C=C(C(=O)O)[C@H]1C[C@@H]3[C@H]([C@H]21)[C@H]1C(=O)O[C@@H]2CC[C@@]3(C)O[C@]1(O)[C@@H]2C
inactive: Potency [1] | Potency [2] | Potency [3] | Potency [4] | Potency [5] | Potency [6] | Potency [7] | Potency [8] | Potency [9]

CO[C@@H](Cc1ccc(OCCc2nc(-c3ccccc3)oc2C)c2ccsc12)C(=O)O
inactive: Potency [1] | Potency [2] | Potency [3] | Potency [4] | Potency [5] | Potency [6] | Potency [7] | Potency [8] | Potency [9]

C/C=C(\C)C(=O)OC[C@H]1O[C@H](O[C@H]2O[C@H](CO)[C@@H](OC(=O)/C(C)=C/C)[C@H](O)[C@H]2O[C@@H]2O[C@H](CO)[C@@H](O)[C@H](O)[C@H]2O)[C@H](O[C@@H]2O[C@H](CO)[C@@H](O)[C@H](O)[C@H]2O)[C@@H](O)[C@@H]1O
inactive: activity change, negative = cytotoxicity [1] 10.5% [at 11.6 µM] | activity change, negative = cytotoxicity [2] 13.4% [at 11.6 µM] | activity change, negative = cytotoxicity [3] 8.94% [at 11.6 µM] | activity change, negative = cytotoxicity [4] 2.7% [at 11.6 µM] | activity change, negative = cytotoxicity [5] 8.14% [at 11.6 µM] | activity change, negative = cytotoxicity [6] 33.8% [at 11.6 µM] | activity change, negative = cytotoxicity [7] 3.25% [at 11.6 µM] | activity change, negative = cytotoxicity [8] 22.3% [at 11.6 µM] | activity change, negative = cytotoxicity [9] 9.9% [at 11.6 µM]

CC(=O)N[C@H](Cc1ccc(O)cc1)C(=O)N[C@H](CCCN=C(N)N)C(=O)N[C@H](Cc1ccccc1)C(N)=O (Ac-[dY]-[dR]-[dF]-NH2)
inactive: Potency [1] | Potency [2] | Potency [3] | Potency [4] | Potency [5] | Potency [6] | Potency [7] | Potency [8] | Potency [9]

NC(=O)[C@H]1CCCCc2c1[nH]c1ccc(Cl)cc21
inactive: Potency [1] | Potency [2] | Potency [3] | Potency [4] | Potency [5] | Potency [6] | Potency [7] | Potency [8] | Potency [9]

CC(=O)OC1C(O)CC(O[C@@H]2O[C@H](CO)[C@@H](O)[C@H](O)[C@H]2O)C2CCC3C(=O)OC(c4ccoc4)CC3(C)C21 (some centres undefined)
inactive: Potency [1] | Potency [2] | Potency [3] | Potency [4] | Potency [5] | Potency [6] | Potency [7] | Potency [8] | Potency [9]
